{"source": "the OligoGym collection"}
{"biological_target": "KLHL24", "assay": "pooled miR-30 sensor sort-seq; sequence = guide strand", "conditions": "shRNA"}
{"sequence": "TGGATCATAAGATTGAACCTTA", "sensor-assay potency score (higher = more potent)": 0.374}
{"sequence": "ATAACATCTGTGAATAAGCGGC", "sensor-assay potency score (higher = more potent)": -0.459}
{"sequence": "TTTACCATTACACACAGACATA", "sensor-assay potency score (higher = more potent)": -1.69}
{"sequence": "AAACTTTTCGCTTAGTTGCTGG", "sensor-assay potency score (higher = more potent)": -0.446}
{"sequence": "TTGCCTTGGTCAGTCCACCGGC", "sensor-assay potency score (higher = more potent)": -0.546}
{"sequence": "TATCAGAACAAGTATTATCATC", "sensor-assay potency score (higher = more potent)": -1.27}
{"sequence": "TTTTGTGACGCCATCTGCCTTT", "sensor-assay potency score (higher = more potent)": -0.286}
{"biological_target": "KLHL5", "assay": "pooled miR-30 sensor sort-seq; sequence = guide strand", "conditions": "shRNA"}
{"sequence": "TATGCAAATCTGTACAACCTTG", "sensor-assay potency score (higher = more potent)": -0.563}
{"sequence": "TAATGTCTGACTACTATTGGAA", "sensor-assay potency score (higher = more potent)": -0.622}
{"sequence": "TTGACATCTGTGCACACAGTGT", "sensor-assay potency score (higher = more potent)": -0.886}
{"sequence": "TAGCACTGCAACACCGAACTGT", "sensor-assay potency score (higher = more potent)": 0.529}
{"sequence": "TTATTGTTGCTTTAAGTCCTTA", "sensor-assay potency score (higher = more potent)": -0.543}
{"sequence": "TAAAATTACATCACACAACTGT", "sensor-assay potency score (higher = more potent)": 0.596}
{"sequence": "TTTCTCTACATAAATTTGCATA", "sensor-assay potency score (higher = more potent)": -0.841}
{"sequence": "TTTGACATCAGGCACTTTGTGC", "sensor-assay potency score (higher = more potent)": -0.672}
{"sequence": "TTCATTAAAAACTTACAGCATG", "sensor-assay potency score (higher = more potent)": -0.802}
{"sequence": "TAACATGGGTCGTCTCTCTGGT", "sensor-assay potency score (higher = more potent)": 0.867}
{"sequence": "TATCTTTCCACACAGTCTGAGA", "sensor-assay potency score (higher = more potent)": -1.09}
{"sequence": "TGTGTGATCACAATCCACCAGC", "sensor-assay potency score (higher = more potent)": -0.62}
{"biological_target": "KLK5", "assay": "pooled miR-30 sensor sort-seq; sequence = guide strand", "conditions": "shRNA"}
{"sequence": "TTCGTGTAGACACCCGGTCTGT", "sensor-assay potency score (higher = more potent)": -0.664}
{"sequence": "TTTTCTGACTTAGCACGCTGAT", "sensor-assay potency score (higher = more potent)": -0.837}
{"sequence": "TTGATGGGTCTGACATCTTTAG", "sensor-assay potency score (higher = more potent)": -1.51}
{"sequence": "TAGAGAGACACGGTCAGCCCAA", "sensor-assay potency score (higher = more potent)": 0.0597}
{"sequence": "TTGGGCCTTAGCAACAGCGCGG", "sensor-assay potency score (higher = more potent)": -0.877}
{"sequence": "TGAACATTCTCAACATCTCTGG", "sensor-assay potency score (higher = more potent)": -0.405}
{"sequence": "ACTCTGAAAACTTTCTTCCTGC", "sensor-assay potency score (higher = more potent)": -0.332}
{"sequence": "TTGATGATGCGGCTGCTGCTGT", "sensor-assay potency score (higher = more potent)": -0.719}
{"sequence": "AACATTCTCAACATCTCTGGGA", "sensor-assay potency score (higher = more potent)": 0.475}
{"sequence": "TTTCTGACTTAGCACGCTGATA", "sensor-assay potency score (higher = more potent)": -1.58}
{"sequence": "TCTCGGGTAAGCATCCTCGCAC", "sensor-assay potency score (higher = more potent)": -0.337}
{"biological_target": "KPRP", "assay": "pooled miR-30 sensor sort-seq; sequence = guide strand", "conditions": "shRNA"}
{"sequence": "TAGTTGTTGCAGGTAGCCCTTG", "sensor-assay potency score (higher = more potent)": -0.668}
{"sequence": "TCTTAGACTGACATTGAGCCTG", "sensor-assay potency score (higher = more potent)": -0.234}
{"sequence": "TAGACTGGCACTTCACCTGTGT", "sensor-assay potency score (higher = more potent)": 0.425}
{"sequence": "TAGACTGACATTGAGCCTGGCC", "sensor-assay potency score (higher = more potent)": 0.158}
{"sequence": "TAGCCCTTGACTGAAACTGGGG", "sensor-assay potency score (higher = more potent)": -0.902}
{"sequence": "TGGTCTTAGACTGACATTGAGC", "sensor-assay potency score (higher = more potent)": -1.69}
{"sequence": "TACTGAGGGAAACAGCTGCTGT", "sensor-assay potency score (higher = more potent)": -0.994}
{"sequence": "TTGTCGTGGTAGAGGACGCGGG", "sensor-assay potency score (higher = more potent)": -1.43}
{"sequence": "TTGGTCTCCATGGCCATCCTGA", "sensor-assay potency score (higher = more potent)": -0.799}
{"sequence": "TTGAACCACCACTTGGCTCTGG", "sensor-assay potency score (higher = more potent)": 0.211}
